Values without a mark were called inactive. A call without a number means that no potency is given here. For part of these data: Potency and affinity values are given separately. Activity calls are given as the source filed them.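 How the source made its calls, unless noted: active means primary screen inhibitor hit that blocks the TRPC4 channel at some tested dose, yielding a dose curve; inactive means the rest.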
Columns and labels:
[1] = system: TRPC4 beta (transient receptor potential cation channel C4), mouse; test: TRPC4 cation channel opening, retest – cell-based, Fluo4 calcium, HEK293 TRPC4beta/mu-opioid, duplicates, 10 µM, confirmation (AID 2426;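 active means fluorescence ratio normalized to control raised more than 50% in primary screen plus both repeat runs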); settings: Fluo4 calcium fluorescence, at 10 µM; active compounds read high
[2] = system: transient receptor potential cation channel C4 beta (TRPC4), mouse; test: TRPC4 cation channel opening, second retest – cell-based, second round, Fluo4, HEK293 TRPC4beta/mu-opioid, 1 µM, confirmation (AID 2461;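 active means primary screen active and over 50% activation in each of two duplicate runs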); settings: Fluo4 calcium fluorescence, at 1 µM; active compounds read high
[3] = system: TRPC4 (transient receptor potential cation channel C4 beta), mouse; test: potentiation of DAMGO EC20 TRPC4 response – cell-based, second round, Fluo-4, HEK293 TRPC4beta/mu-opioid, 1 µM, confirmation (AID 2554;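 active means primary screen hit whose fluorescence ratio, in both repeats, exceeds the weak agonist control mean by 3 SD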); settings: DAMGO EC20, Fluo-4 calcium flux, at 1 µM; active compounds read high
[4] = system: TRPC4 beta (transient receptor potential cation channel C4), mouse; test: potentiation of DAMGO EC20 TRPC4 response – cell-based, Fluo-4, HEK293 TRPC4beta/mu-opioid, confirmation (AID 2555;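 active means primary screen hit whose calcium fluorescence ratio, in both repeats, exceeds the weak agonist control mean by 3 SD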); settings: DAMGO EC20, Fluo-4 calcium flux, at 10 µM; active compounds read high
[5] = molecular target: Short transient receptor potential channel 4 (Mus musculus) (UniProt Q9QUQ5); test: blockers of DAMGO-evoked TRPC4 calcium flux – cell-based, Fluo4, HEK293 TRPC4beta/mu-opioid, confirmation (AID 2636;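 active means calcium signal cut by more than 3 SD below the full-agonist control yet still positive, in both repeats and the earlier primary screen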); settings: at 10 µM; active compounds read high
[6] = molecular target: Short transient receptor potential channel 4 (Mus musculus) (UniProt Q9QUQ5); test: blockers of DAMGO-evoked TRPC4 calcium flux – cell-based, second round, Fluo4, HEK293 TRPC4beta/mu-opioid, 1 µM, confirmation (AID 2637;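 active means calcium signal ratio cut to more than 3 SD under the fully stimulated control mean yet still positive, in both repeats and the primary screen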); settings: at 1 µM; active compounds read high
[7] = molecular target: Short transient receptor potential channel 4 (Mus musculus) (UniProt Q9QUQ5); test: calcium entry via TRPC4 opening agents – cell-based, HEK293 TRPC4/mu-opioid, Fluo-4 calcium, dose response (AID 434937;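 active means primary screen activator hit with a dose response curve and TRPC4 channel activation at any tested dose; inactive means no activation, no dose response, or not a primary hit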)
[8] = molecular target: Short transient receptor potential channel 4 (Mus musculus) (UniProt Q9QUQ5); test: potentiation of DAMGO-evoked TRPC4 calcium signal – cell-based, HEK293 TRPC4/mu-opioid, Fluo-4 calcium, EC20 DAMGO, dose response (AID 434941;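 active means earlier screen potentiator hit that boosts the TRPC4 ion channel at some dose, with a dose response; inactive means no potentiation, no dose response, or not a prior hit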;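 further: calcium entry triggered by an EC20 dose of DAMGO at the co-expressed mu-opioid receptor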)
[9] = molecular target: Short transient receptor potential channel 4 (Mus musculus) (UniProt Q9QUQ5); test: block of DAMGO-driven TRPC4 calcium entry – cell-based, HEK293 TRPC4/mu-opioid, Fluo-4 calcium, dose response (AID 434942)
[10] = molecular target: Short transient receptor potential channel 6 (Mus musculus) (UniProt Q61143); test: TRPC6 blockade by TRPC4 inhibitor hits – cell-based, HEK293, membrane potential dye, duplicate, selectivity assay for TRPC4 inhibitor project, confirmation (AID 434948;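 active means active in primary screen and both duplicates, each dropping signal beyond three positive-control SD with fluorescence still positive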); settings: HEK293 TRPC6, membrane potential dye fluorescence, at 10 µM, stimulated with maximal-effect acetylcholine; active compounds read high
[11] = molecular target: Short transient receptor potential channel 6 (Mus musculus) (UniProt Q61143); test: TRPC6 opening by TRPC4 activator hits – cell-based, HEK293, membrane potential dye, duplicate, selectivity assay for TRPC4 activator project, confirmation (AID 434950;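 active means membrane potential signal rise above negative control mean plus 3 SD in both duplicates, also active in the earlier TRPC4 screen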); settings: HEK293 TRPC6, membrane potential fluorescence, at 10 µM; activation: active compounds read high; outcome: activation
[12] = molecular target: Short transient receptor potential channel 6 (Mus musculus) (UniProt Q61143); test: positive modulators of mouse TRPC6 channel – HEK293 cells, membrane potential dye, duplicate, selectivity assay for TRPC4 potentiator project, confirmation (AID 434952;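 active means compound raising the membrane signal above positive-control mean plus 3 SD in both repeats, and a primary screen hit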); settings: HEK293 TRPC6, membrane potential dye fluorescence, at 10 µM, maximal acetylcholine added after compound; active compounds read high
[13] = molecular target: Short transient receptor potential channel 4 (Mus musculus) (UniProt Q9QUQ5); test: calcium flux activators in TRPC4/5HT1a cells, counter-screen for TRPC4 activator project, cell-based, second counter screen, HEK293 TRPC4/5HT1a, Fluo-4 (AID 434977;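 active means calcium signal rise above buffer-control mean plus 5 SD in both duplicates, and also a hit in the primary screen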); settings: Fluo-4 calcium flux, at 10 µM; active compounds read high
[14] = serotonin-gated TRPC4 signal block – cell-based, second counter screen, HEK293 TRPC4/5HT1a, Fluo-4, counter-screen for TRPC4 inhibitor project, confirmation (AID 434978;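 active means primary screen active whose calcium signal fell more than 3 SD beyond the full-serotonin control mean in both duplicate plates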;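 on outcome: serotonin given first at submaximal then at maximal dose after compound preincubation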); settings: Fluo-4 calcium flux, at 10 µM, serotonin added to trigger calcium flux; active compounds read high
[15] = system: TRPC4 (mouse), co-expressed with 5HT1a in HEK293; test: enhancement of serotonin-evoked TRPC4 response – cell-based, second counter screen, HEK293 TRPC4/5HT1a, Fluo-4, counter-screen for TRPC4 potentiator project, confirmation (AID 434979;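 active means signal rise over 3 SD above mean of control wells given weak agonist, in both repeats and first screen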); settings: Fluo-4 calcium flux, at 10 µM, serotonin added at its EC20 dose; active compounds read high
[16] = nonspecific calcium rise without TRPC4 – cell-based, HEK293 mu-opioid receptor line, counter-screen for TRPC4 activator project, confirmation (AID 449723;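 active means hit in primary screen, with calcium signal over 5 SD above buffer well mean in both duplicates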;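 further: counter screen cells carry the mu-opioid receptor alone and lack TRPC4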); settings: HEK293 mu-opioid cells, Fluo-4 calcium fluorescence, at 10 µM; active compounds read high
[17] = nonspecific potentiation of DAMGO calcium response – cell-based, HEK293 mu-opioid receptor line, counter-screen for TRPC4 allosteric potentiator project, confirmation (AID 449724;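 active means calcium signal rise more than 3 SD above the low-dose agonist control mean, in both duplicate plates and the primary screen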); settings: HEK293 mu-opioid receptor cells, Fluo-4 calcium flux, at 10 µM, compound added before EC20 DAMGO stimulus; active compounds read high

Short transient receptor potential channel 4 (Mus musculus), sequence (Q9QUQ5 whole entry, looked up): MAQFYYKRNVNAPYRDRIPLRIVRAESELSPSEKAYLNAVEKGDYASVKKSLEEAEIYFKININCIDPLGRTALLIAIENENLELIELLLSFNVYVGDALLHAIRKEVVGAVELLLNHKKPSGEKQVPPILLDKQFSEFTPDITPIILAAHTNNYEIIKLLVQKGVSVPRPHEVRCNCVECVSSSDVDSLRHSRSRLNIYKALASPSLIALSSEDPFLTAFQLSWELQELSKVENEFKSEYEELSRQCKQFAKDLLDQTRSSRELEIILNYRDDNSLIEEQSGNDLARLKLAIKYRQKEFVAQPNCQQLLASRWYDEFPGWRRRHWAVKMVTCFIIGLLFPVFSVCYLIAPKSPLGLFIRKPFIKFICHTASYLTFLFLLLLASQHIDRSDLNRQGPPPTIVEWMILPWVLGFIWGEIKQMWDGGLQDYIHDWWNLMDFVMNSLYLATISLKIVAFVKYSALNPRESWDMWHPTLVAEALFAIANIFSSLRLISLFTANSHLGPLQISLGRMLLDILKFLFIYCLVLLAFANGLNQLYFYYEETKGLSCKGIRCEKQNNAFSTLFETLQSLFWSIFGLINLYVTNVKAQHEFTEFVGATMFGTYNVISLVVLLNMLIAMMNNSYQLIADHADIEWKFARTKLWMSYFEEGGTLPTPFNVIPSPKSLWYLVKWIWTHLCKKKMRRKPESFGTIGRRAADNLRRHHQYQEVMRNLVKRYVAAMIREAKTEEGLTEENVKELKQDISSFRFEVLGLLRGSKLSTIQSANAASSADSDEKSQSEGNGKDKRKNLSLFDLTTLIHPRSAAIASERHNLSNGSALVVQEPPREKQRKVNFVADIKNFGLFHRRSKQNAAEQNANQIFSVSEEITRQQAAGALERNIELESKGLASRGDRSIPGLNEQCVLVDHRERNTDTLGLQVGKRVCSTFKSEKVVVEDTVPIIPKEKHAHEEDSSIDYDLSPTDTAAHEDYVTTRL
Short transient receptor potential channel 6 (Mus musculus), sequence (Q61143 whole entry, looked up): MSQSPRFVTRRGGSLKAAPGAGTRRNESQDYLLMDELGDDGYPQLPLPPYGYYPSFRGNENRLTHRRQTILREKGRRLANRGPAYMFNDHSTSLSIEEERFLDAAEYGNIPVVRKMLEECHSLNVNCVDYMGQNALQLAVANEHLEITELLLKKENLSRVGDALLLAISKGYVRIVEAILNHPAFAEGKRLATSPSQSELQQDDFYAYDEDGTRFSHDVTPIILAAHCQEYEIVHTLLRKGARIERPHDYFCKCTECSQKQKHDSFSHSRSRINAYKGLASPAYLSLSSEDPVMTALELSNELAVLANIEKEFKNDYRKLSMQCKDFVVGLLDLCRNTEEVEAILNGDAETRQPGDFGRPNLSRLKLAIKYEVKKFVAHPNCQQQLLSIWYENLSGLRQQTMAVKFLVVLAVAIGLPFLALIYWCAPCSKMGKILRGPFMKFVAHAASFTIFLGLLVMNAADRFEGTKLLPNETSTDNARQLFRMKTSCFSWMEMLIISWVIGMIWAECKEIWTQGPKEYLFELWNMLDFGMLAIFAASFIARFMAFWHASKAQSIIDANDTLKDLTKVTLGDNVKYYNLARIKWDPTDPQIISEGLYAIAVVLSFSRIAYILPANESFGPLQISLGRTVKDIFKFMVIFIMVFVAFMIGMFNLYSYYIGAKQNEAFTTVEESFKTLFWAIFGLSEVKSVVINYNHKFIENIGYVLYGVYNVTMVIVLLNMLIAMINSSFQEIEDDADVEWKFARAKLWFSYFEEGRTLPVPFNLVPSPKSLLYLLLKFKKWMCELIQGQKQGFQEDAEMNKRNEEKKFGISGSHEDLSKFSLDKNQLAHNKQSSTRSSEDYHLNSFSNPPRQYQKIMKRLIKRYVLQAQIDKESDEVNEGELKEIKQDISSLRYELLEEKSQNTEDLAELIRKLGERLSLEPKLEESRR

Cc1ccc(-c2csc3ncnc(NCCN4CCOCC4)c23)cc1
outcome [1]: inactive | outcome [2]: inactive | outcome [3]: inactive | outcome [4]: inactive | inhibition [5]: 76% (active) | outcome [6]: inactive | outcome [7]: inactive | outcome [8]: inactive | outcome [9]: inactive | outcome [10]: inactive | outcome [11]: inactive | outcome [12]: inactive | outcome [13]: inactive | inhibition [14]: 32.6% (active) | outcome [15]: inactive | outcome [16]: inactive | outcome [17]: inactive

O/N=C/c1cn(-c2ccccc2)nc1-c1ccc2c(c1)OCCO2
outcome [1]: inactive | outcome [2]: inactive | outcome [3]: inactive | potentiation [4]: 16% (active) | outcome [5]: inactive | outcome [6]: inactive | outcome [7]: inactive | outcome [8]: inactive | outcome [9]: inactive | outcome [10]: inactive | outcome [11]: inactive | outcome [12]: inactive | outcome [13]: inactive | outcome [14]: inactive | potentiation [15]: 29.3% (active) | outcome [16]: inactive | outcome [17]: inactive

CCn1c(CN2CCN(C(c3ccccc3)c3ccccc3)CC2)nc2c1c(=O)n(C)c(=O)n2C
outcome [1]: inactive | outcome [2]: inactive | outcome [3]: inactive | outcome [4]: inactive | outcome [5]: inactive | outcome [6]: inactive | outcome [7]: inactive | outcome [8]: inactive | outcome [9]: inactive | outcome [10]: inactive | outcome [11]: inactive | outcome [12]: inactive | outcome [13]: inactive | outcome [14]: inactive | potentiation [15]: 18.4% (active) | outcome [16]: inactive | outcome [17]: inactive

O=C(COc1coc(CN2CCN(c3ccccc3F)CC2)cc1=O)Nc1ccccc1
outcome [1]: inactive | outcome [2]: inactive | outcome [3]: inactive | outcome [4]: inactive | outcome [5]: inactive | outcome [6]: inactive | outcome [7]: inactive | outcome [8]: inactive | outcome [9]: inactive | outcome [10]: inactive | outcome [11]: inactive | outcome [12]: inactive | outcome [13]: inactive | outcome [14]: inactive | outcome [15]: inactive | outcome [16]: inactive | outcome [17]: inactive

O=S(=O)(c1ccc(Oc2ccc(Br)cc2)cc1)N1CCOCC1
outcome [1]: inactive | outcome [2]: inactive | outcome [3]: inactive | outcome [4]: inactive | outcome [5]: inactive | outcome [6]: inactive | outcome [7]: inactive | outcome [8]: inactive | outcome [9]: inactive | outcome [10]: inactive | outcome [11]: inactive | outcome [12]: inactive | outcome [13]: inactive | outcome [14]: inactive | outcome [15]: inactive | outcome [16]: inactive | outcome [17]: inactive

O=[N+]([O-])c1ccc(C[n+]2cccc(O)c2)cc1
outcome [1]: inactive | outcome [2]: inactive | outcome [3]: inactive | outcome [4]: inactive | outcome [5]: inactive | outcome [6]: inactive | outcome [7]: inactive | outcome [8]: inactive | outcome [9]: inactive | outcome [10]: inactive | activation [11]: 28.5% (active) | outcome [12]: inactive | outcome [13]: inactive | outcome [14]: inactive | outcome [15]: inactive | outcome [16]: inactive | outcome [17]: inactive

CCOc1cccc(CN2CCCC(C(=O)c3cccc(C(F)(F)F)c3)C2)c1O (stereo not given)
outcome [1]: inactive | outcome [2]: inactive | outcome [3]: inactive | outcome [4]: inactive | inhibition [5]: 77% (active) | outcome [6]: inactive | outcome [7]: inactive | outcome [8]: inactive | outcome [9]: inactive | outcome [10]: inactive | outcome [11]: inactive | outcome [12]: inactive | outcome [13]: inactive | inhibition [14]: 42.2% (active) | outcome [15]: inactive | outcome [16]: inactive | outcome [17]: inactive

COc1ccccc1-c1cc(-c2ccccc2)nc(=O)[nH]1
outcome [1]: inactive | outcome [2]: inactive | outcome [3]: inactive | potentiation [4]: 22% (active) | outcome [5]: inactive | outcome [6]: inactive | outcome [7]: inactive | outcome [8]: inactive | outcome [9]: inactive | outcome [10]: inactive | outcome [11]: inactive | outcome [12]: inactive | outcome [13]: inactive | outcome [14]: inactive | potentiation [15]: 51.2% (active) | outcome [16]: inactive | outcome [17]: inactive

Cc1ccc(Cn2c(=N)c(C(=O)NCC3CCCO3)cc3c(=O)n4ccccc4nc32)cc1 (stereo not given)
outcome [1]: inactive | outcome [2]: inactive | outcome [3]: inactive | potentiation [4]: 47% (active) | outcome [5]: inactive | outcome [6]: inactive | outcome [7]: inactive | outcome [8]: inactive | outcome [9]: inactive | outcome [10]: inactive | outcome [11]: inactive | outcome [12]: inactive | outcome [13]: inactive | outcome [14]: inactive | potentiation [15]: 19.2% (active) | outcome [16]: inactive | outcome [17]: inactive

Cc1ccc(NS(=O)(=O)c2ccc(NS(=O)(=O)c3cccs3)cc2)cc1
outcome [1]: inactive | outcome [2]: inactive | outcome [3]: inactive | outcome [4]: inactive | outcome [5]: inactive | outcome [6]: inactive | outcome [7]: inactive | outcome [8]: inactive | outcome [9]: inactive | outcome [10]: inactive | outcome [11]: inactive | outcome [12]: inactive | outcome [13]: inactive | outcome [14]: inactive | potentiation [15]: 15% (active) | outcome [16]: inactive | outcome [17]: inactive

CCn1c(C2CC(=O)N(Cc3ccccc3)C2)nc2ccccc21 (stereo not given)
outcome [1]: inactive | outcome [2]: inactive | outcome [3]: inactive | potentiation [4]: 11% (active) | outcome [5]: inactive | outcome [6]: inactive | outcome [7]: inactive | outcome [8]: inactive | outcome [9]: inactive | outcome [10]: inactive | outcome [11]: inactive | outcome [12]: inactive | outcome [13]: inactive | outcome [14]: inactive | potentiation [15]: 23.9% (active) | outcome [16]: inactive | outcome [17]: inactive

NC(=O)c1nsc(C(=O)N(Cc2ccco2)C(C(=O)NCc2ccccc2)c2ccc(O)cc2)c1N (stereo not given)
outcome [1]: inactive | outcome [2]: inactive | outcome [3]: inactive | outcome [4]: inactive | inhibition [5]: 72% (active) | outcome [6]: inactive | outcome [7]: inactive | outcome [8]: inactive | outcome [9]: inactive | outcome [10]: inactive | outcome [11]: inactive | outcome [12]: inactive | outcome [13]: inactive | inhibition [14]: 40% (active) | outcome [15]: inactive | outcome [16]: inactive | outcome [17]: inactive

COc1ccc(N2CCN(C3CCCCC3NS(=O)(=O)c3ccc(Cl)cc3)CC2)cc1 (stereo not given)
outcome [1]: inactive | outcome [2]: inactive | outcome [3]: inactive | outcome [4]: inactive | outcome [5]: inactive | outcome [6]: inactive | outcome [7]: inactive | outcome [8]: inactive | outcome [9]: inactive | outcome [10]: inactive | outcome [11]: inactive | outcome [12]: inactive | outcome [13]: inactive | outcome [14]: inactive | potentiation [15]: 10.1% (active) | outcome [16]: inactive | outcome [17]: inactive

COc1ccc(-n2ncc3c(N4CCc5ccccc54)ncnc32)cc1
outcome [1]: inactive | outcome [2]: inactive | outcome [3]: inactive | outcome [4]: inactive | outcome [5]: inactive | outcome [6]: inactive | outcome [7]: inactive | outcome [8]: inactive | outcome [9]: inactive | outcome [10]: inactive | outcome [11]: inactive | outcome [12]: inactive | outcome [13]: inactive | outcome [14]: inactive | outcome [15]: inactive | outcome [16]: inactive | outcome [17]: inactive

CN(C)C(CNc1ccc(C(N)=O)cc1[N+](=O)[O-])c1ccccc1 (stereo not given)
outcome [1]: inactive | outcome [2]: inactive | outcome [3]: inactive | outcome [4]: inactive | outcome [5]: inactive | outcome [6]: inactive | outcome [7]: inactive | outcome [8]: inactive | outcome [9]: inactive | outcome [10]: inactive | outcome [11]: inactive | outcome [12]: inactive | outcome [13]: inactive | outcome [14]: inactive | outcome [15]: inactive | outcome [16]: inactive | outcome [17]: inactive

From PubChem BioAssay
